The list is not random: actives were taken first. Their share in the collection is about 8.7%.
BAZ2B inh = BAZ2B (human) inhibition. Q9UIF8. AlphaScreen BAZ2B-H3K14Ac peptide displacement. Potency, µM (top dose mostly 114 µM), usual class: inhibitors. hit rate 4.4% among 360,000; further: nearly all actives have a fitted effect of over 60% in size
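AlphaScreen luminescence quantifies BAZ2B engagement of H3K14Ac peptide; the protein and biotinylated peptide are both at 50 nM final, buffer PBS pH 7.4 with 0.01% Tween-20, all steps at room temperature.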
12-LOX inh = inhibitors of human 12S-lipoxygenase ALOX12; purified 12hLO, xylenol orange hydroperoxide absorbance; Potency, µM (titrated, usually from 108 µM), usual class: inhibitors; hit rate 1.1% among 580,000
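Purified human 12hLO at 150 nM in 25 mM Hepes, 0.01% Triton X-100, pH 7.0, preincubated 15 min at room temperature with compound. Reaction started with 40 uM arachidonic acid, 30 min at room temperature. Hydroperoxide measured by Fe-xylenol orange, 573/405 nm absorbance ratio.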
Sfp PPTase inh = blocks B. subtilis Sfp PPTase activity | Q9F4F7 | Biochemical Sfp PPTase activity, qHTS | Potency, µM, hits mostly inhibitors | hit rate 3.5% among 310,000 | AID 1490;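 further: the enzyme is Sfp with the accession as filed and its product quenches rhodamine fluorescence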
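Step 1, compound plus 15 nM Sfp-PPTase, 15 min, room temperature. Step 2, add rhodamine-CoA (5 uM) and BHQ-2-YbbR (12.5 uM). Step 3, read 525/598 nm fluorescence at 0 and 30 min.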
HP1b binding inh = blocks HP1-beta chromodomain binding to methylated histone tails; hit rate 0.56% among 390,000; AlphaScreen HP1-beta / biotin-H3K9me3 peptide binding; Potency, µM (highest dose often 114 µM), hits mostly inhibitors; further: nearly all actives have a fitted effect of over 70% in size
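Compound inhibition of the preformed complex between 50 nM HP1-beta and 50 nM biotinylated H3K9me3 peptide was read by AlphaScreen. Buffer was PBS pH 7.4 with 0.01% Tween-20. Incubations ran 30 min at room temperature, with 10 ug/mL donor/acceptor beads.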
G9a inh = blocks human histone lysine methyltransferase G9a | G9a H3K9 monomethylation, AlphaScreen, 2 h | Potency, µM (series often up to 102 µM), hits mostly inhibitors | hit rate 8.8% among 350,000; further: nearly all actives have a fitted effect of over 75% in size
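Enzyme 20 nM + cpd, 15 min RT; add b-H3K9 pep 500 nM / SAM 20 uM; 2 h RT; anti-H3K9me1 Ab 0.5 ug/mL + SA donor / anti-rabbit acceptor beads 20 ug/mL each, 10 min; AlphaScreen read.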
JMJD2A Tudor inh = inhibitors of human JMJD2A Tudor domain; O75164; AlphaScreen JMJD2A-Tudor / H3K4me3 peptide binding; Potency, µM (doses to about 114 µM), most hits filed as inhibitors; hit rate 4.4% among 390,000; further: nearly all actives have a fitted effect of over 50% in size
Target sequence (O75164 whole entry, looked up, the tested form may be a part): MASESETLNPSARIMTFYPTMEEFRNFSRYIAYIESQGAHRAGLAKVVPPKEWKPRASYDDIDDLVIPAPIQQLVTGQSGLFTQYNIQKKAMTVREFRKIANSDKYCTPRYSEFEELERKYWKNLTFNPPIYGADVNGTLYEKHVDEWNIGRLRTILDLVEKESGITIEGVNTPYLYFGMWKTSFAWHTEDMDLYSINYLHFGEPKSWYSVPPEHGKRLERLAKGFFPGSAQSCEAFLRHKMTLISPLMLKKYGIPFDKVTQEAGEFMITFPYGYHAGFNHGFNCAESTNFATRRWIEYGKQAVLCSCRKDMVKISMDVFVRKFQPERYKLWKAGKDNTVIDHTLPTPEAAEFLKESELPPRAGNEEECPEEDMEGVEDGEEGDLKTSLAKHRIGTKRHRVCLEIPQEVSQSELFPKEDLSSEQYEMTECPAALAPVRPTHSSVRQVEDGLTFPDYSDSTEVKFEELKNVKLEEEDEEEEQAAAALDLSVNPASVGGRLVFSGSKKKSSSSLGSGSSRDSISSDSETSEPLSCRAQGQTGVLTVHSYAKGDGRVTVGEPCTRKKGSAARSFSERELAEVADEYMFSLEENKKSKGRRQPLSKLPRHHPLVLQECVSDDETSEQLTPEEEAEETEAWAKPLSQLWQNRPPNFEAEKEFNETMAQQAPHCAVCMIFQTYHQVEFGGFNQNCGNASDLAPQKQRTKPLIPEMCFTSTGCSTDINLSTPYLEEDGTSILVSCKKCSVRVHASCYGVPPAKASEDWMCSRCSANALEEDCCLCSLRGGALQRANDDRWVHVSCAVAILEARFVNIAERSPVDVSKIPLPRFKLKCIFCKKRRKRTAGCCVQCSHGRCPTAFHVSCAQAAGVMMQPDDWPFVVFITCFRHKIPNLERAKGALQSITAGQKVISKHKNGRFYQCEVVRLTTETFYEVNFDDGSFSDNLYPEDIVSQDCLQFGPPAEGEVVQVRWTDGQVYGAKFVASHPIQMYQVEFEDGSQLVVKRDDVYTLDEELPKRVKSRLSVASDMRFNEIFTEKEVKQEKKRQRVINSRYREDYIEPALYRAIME
Numbers stand for hits; – = inactive; ? = inconclusive; · = no result shown; [ ] = remark or other dose. The call rests on the fitted dose curve; in most records, active means well fitted curve in the direction sought with a large enough effect; inconclusive means small, poorly fitted or top-dose-only effect, or another doubt; inactive means no such curve, though single readings can be large; an effect the other way counts as inactive or inconclusive.

SMILES	BAZ2B inh	12-LOX inh	Sfp PPTase inh	HP1b binding inh	G9a inh	JMJD2A Tudor inh
Cc1cc(F)ccc1NC(=O)CCc1c[nH]c2ccccc12	·	–	·	·	·	·
CN(C)C(=S)Nc1nc2ccccc2s1	–	?	14µM	?	–[0.501 µM]	3.5µM
CCSc1nc2ncn(CC(=O)Nc3cc(F)ccc3F)c(=O)c2s1	·	–	·	·	·	·
O=C(Cc1ccc(S(=O)(=O)N2CCOCC2)s1)Nc1ccccc1N1CCOCC1	·	–	–	–	45µM	–
COc1ccc(NC(=O)CC2=C3CCCCC3NC2=O)cn1 (centres undefined)	·	–	·	·	·	·
COCCN1CCOc2nc(-c3cccc(OC(F)(F)F)c3)ncc2C1=O	·	–	·	·	·	·
CCOc1ccc(CN2CCNC(=O)C2CC(=O)NCc2ccccn2)cc1 (centres undefined)	–	–	–	–	?	–
O=C(NCc1cccc(Br)c1)c1noc(-c2ccc(F)cc2)n1	·	–	·	·	·	·
COc1ccccc1C1CC(c2c(-c3ccccc3)c3cc(Cl)ccc3[nH]c2=O)=NN1S(C)(=O)=O (centres undefined)	–	–	–	–	?	–
O=C(Nc1nc2c(s1)CCc1ccccc1-2)c1ccco1	–	?	–	–	?	?
COc1cc(CNCc2ccccn2)ccc1OCc1ccc(Cl)c(Cl)c1	?	–	–	–	50µM	?
COc1ccccc1OCC(=O)Nc1ccc(N2CCOCC2)cc1N1CCOCC1	–	?	·	–	?	89.1µM
Cc1c(NC(=O)CSc2ccc(Cl)cc2)c(=O)n(-c2ccccc2)n1C	–	–	–	–	?	–
CCOC(=O)C(=O)N1CCN(c2nc(-c3ccc(Cl)cc3)cs2)CC1	?	–	–	?	40µM	–
S=c1[nH]nc(-c2ccc(Br)cc2)n1-c1ccc2c(c1)OCCO2	?	?	40µM	–	1.6µM	71µM
NC(=S)NN=C1CCCCCCCCC1	·	?	·	–	·	–
CN(C)C(=O)c1cccnc1OC1CCN(C(=O)c2cccc(Br)c2)C1 (centres undefined)	·	–	·	·	·	·
COc1ccc(C(=O)OC2=C(C(=O)c3ccccc3)N(C)S(=O)(=O)c3ccccc32)cc1OC	?	–	·	–	20µM	–
CCOc1ccc(C(=O)Nc2cccc(C)n2)cc1	–	?	–	–	50.1µM	–[11.4 µM]
CN(C)Cc1nnc(C2CC(NC(=O)c3ccn(C)c(=O)c3)C2)n1C (centres undefined)	·	–	·	·	·	·
Cc1ccccc1-c1noc(-c2ccccc2OCC(=O)Nc2ccccc2[N+](=O)[O-])n1	?	–	·	–	14µM	20µM
COc1ccc(OCC(=O)Nc2ccc3c(c2)n(C)c(=O)n3C)cc1	?	–	–	–	–[0.501 µM]	–
O=C(COC(=O)CC1CC2CCC1C2)Nc1ccccc1[N+](=O)[O-] (centres undefined)	·	–	·	?	·	50µM
COC(=O)c1c(C)[nH]c(C(=O)CSc2nnc(C)s2)c1C	·	–	·	·	·	·
CCOC(=O)c1ccc(NC(=O)N2Cc3[nH]cnc3C[C@H]2c2nc(-c3cccc([N+](=O)[O-])c3)no2)cc1	·	–	·	·	·	·
SMILES	BAZ2B inh	12-LOX inh	Sfp PPTase inh	HP1b binding inh	G9a inh	JMJD2A Tudor inh
O=C(OCC(=O)N1CCCC1)c1cc(-c2ccco2)nc2ccccc12	·	6.3µM	·	·	·	·
COc1ccc(C(=O)Nc2nc3c(s2)Cc2cc(OC)ccc2-3)cc1	–	?	79.4µM	–	44.7µM	–
O=S(=O)(Nc1ccccc1)c1ccc(NS(=O)(=O)c2c(F)cccc2F)cc1	–	?	–	–	50µM	–
CN1C[C@@H](NC(=O)CC(C)(C)CC(=O)O)C[C@H]1c1nc(-c2ccccc2)no1	·	126µM	·	·	·	·
NNc1ccc(S(N)(=O)=O)cc1[N+](=O)[O-]	·	–	·	·	·	·
COc1ccc(F)c(CN2CCC(N3CCC(C(=O)N4CCOCC4)CC3)CC2)c1	–	–	–	–	–	–
COc1ccccc1NC(=O)N1CC[C@@H](CC(=O)O)[C@@H](CC2=NCCc3cc(F)ccc32)C1	·	–	·	·	·	·
CCOC(=O)Cc1c(C)nc2c(C#N)c[nH]n2c1=O	–	–	–	–	79µM	–
O=C1[O][Bi][O]c2ccccc21	·	·	–	·	3.16µM	·
COc1ccc(C2C(C(=O)c3ccccc3)N3c4ccccc4C=CC3C2[N+](=O)[O-])cc1 (centres undefined)	?	?	–	–	35.5µM	–
Cc1ccc(C)n1N1C(=O)/C(=C\c2ccc(Cl)cc2)SC1=S	2.8µM	–	–	–	?	40µM
Cc1ccc(-c2nc3cc(NC(=O)c4cccs4)ccc3o2)cc1C	·	–	·	·	·	·
CCOc1cc(C2NC(=O)N(C)C(C)=C2[N+](=O)[O-])ccc1OC(C)=O (centres undefined)	–	–	–	–	–	–
CCN(Cc1cc(=O)n2cc(Cl)c(C)c(Cl)c2n1)Cc1nc2ccccc2c(=O)[nH]1	·	?	–	–	50µM	–
Fc1ccccc1OCCCCN1CCCCC1	?	?	–	–	50µM	79µM
O=[N+]([O-])c1cc(F)cc(F)c1Nc1ccc(F)cc1	·	–	·	?	·	35µM
CC(=O)NC1C(=O)N(CCN2CCOCC2)c2ccc(F)cc21 (centres undefined)	10µM	40µM	71µM	–	32µM	22µM
O=C(O)c1cccc(C(=O)O)n1	–	–	3.98µM	·	?	·
CCOC(=O)C1=C(COC(=O)c2ccc3ccccc3c2O)NC(=O)NC1C (centres undefined)	–	40µM	·	–	?	–
O=C(Nc1ccc2c(c1)OCO2)NC1(C(F)(F)F)Oc2ccccc2O1	–	?	–	–	6.3µM	–
CCOC(=O)CSc1ccc(C(=O)NCCN2CCOCC2)cc1[N+](=O)[O-]	–	–	–	–	–[2.33 µM]	–
CCCNC(=O)CN1CCN(c2ncc(NC(=O)c3ccc(Cl)cc3)cc2C(=O)O)CC1	50.1µM	–	·	–	?	70.8µM
CN(C)c1cncc(C(=O)O)c1	–	–	56.2µM	–	–	–
Cc1cc(C(F)(F)F)n2nc(C)c(-c3ccc(Cl)cc3)c2n1	–	–	–	–	–	–
COc1ccccc1N1CCN(/N=C\c2cccnc2)CC1	79µM	?	?	–	40µM	?
SMILES	BAZ2B inh	12-LOX inh	Sfp PPTase inh	HP1b binding inh	G9a inh	JMJD2A Tudor inh
Cc1ccc(NC(=O)CSc2nc3ccc(Br)cc3[nH]2)c(C)c1	–	–	·	–	8.9µM	–
O=C(COc1ccccc1)Nc1nc(-c2ccncc2)cs1	–	–	50µM	–	8.9µM	–
O=C(CCC(=O)c1cccs1)Nc1ccccc1N1CCCCC1	·	–	·	·	·	·
C[C@@H](Cc1cccc(C(F)(F)F)c1)NCCOC(=O)c1ccccc1	·	·	–	·	–[21.5 µM]	·
Cn1cc(-c2ccccc2)c2nc(COc3ccc(Cl)cc3)cn2c1=O	·	–	·	·	·	·
Cc1ccsc1C(=O)N1CCCN(c2cc(-c3ccc(Cl)cc3)[nH]n2)CC1	·	–	·	·	·	·
O=C(CCCc1nc2ccccc2s1)N1CCN(c2ccccc2F)CC1	–	–	–	–	–	–
Cc1ccc(N2C(=O)N(Cc3ccccc3)c3ccccc3S2(=O)=O)c(C)c1	·	–	·	·	·	·
Cc1cc(C)n(-c2nc3c(c(=O)n(Cc4cccc5ccccc45)c(=O)n3C)n2C)n1	·	–	·	·	·	·

Screening results: PubChem, National Center for Advancing Translational Sciences (NCATS)
